AI-2 QS modul = modulates the Vibrio harveyi AI-2 quorum sensing system; hit rate 0.4% among 300,000; Vibrio harveyi JMH597 AI-2 luminescence/OD600 ratio, 9 h; stronger effect = lower value; strain lacks LuxN and CqsS sensors; 0 = neutral-control median; activity change, % at 7.5 µM; in the data active = activity change below about -75%, passing the limit was not always enough;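 note: luminescence divided by OD600 gain over 9 h not by final OD600 alone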
HSP90 refold inh = inhibitors of HSP90 luciferase refolding in rabbit reticulocyte lysate; luciferase refolding luminescence, 3 h; inhibition, % at 5.6 µM; hit rate 0.91% among 290,000; AID 1789;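 active = inhibition above the screen-wide mean plus 3 SD, computed separately per campaign, cut at about 16% in these data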;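 note: 0% = DMSO wells and 100% = 60 µM geldanamycin wells; inhibitors lower the luminescence because luciferase stays unfolded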
SMARCA2 act = increases SMARCA2 function in MMTV reporter cells. MG213 cells, MMTV-luciferase reporter, dexamethasone, overnight. activation, % at 9.1 µM. hit rate 1% among 370,000; in the data active = activation above about 7.8%;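 note: 0% = vehicle wells and 100% = reference activator wells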
PG9 binder = small molecules binding HIV-1 gp120 antibody PG9; TR-FRET gp120-PG9 antibody binding; inhibition, % at 6.7 µM; hit rate 0.43% among 360,000; in the data active = inhibition above about 8.5%
HSF1 inh = HSF1 inhibition; NIH3T3-HGL HSE-luciferase, MG132-induced, luminescence 8 h; stronger effect = lower value; activity change, negative = inhibition, % at 7.5 µM (by protocol); hit rate 0.77% among 300,000; AID 2098;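 active = more than half of replicate wells show activity change below -50%, luminescence cut by over half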;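 note: luciferase reports HSF-1 transcriptional activity via heat shock element; 0% = median of DMSO wells and -100% = zero luminescence signal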
FXN GAA850 act = activators of GAA850 frataxin (FXN) promoter | AID 540364 | activation, % at 6 µM | HEK293 lucGAA850 FXN promoter luciferase reporter, 24 h; percent of 10 µM SAHA response | hit rate 0.56% among 360,000;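 active = activation above the average of all compounds screened plus 3 SD, cutoff fixed separately per campaign, cut at about 7.5% in these data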;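 note: 0% = DMSO wells and 100% = 10 µM SAHA wells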
GAA30 FXN cntr = activates GAA30 frataxin promoter, counter-screen for GAA850 activators | activation, % at 6 µM | shares compounds with FXN GAA850 act | AID 588350 | HEK293 lucGAA30 FXN promoter luciferase, 24 h; DMSO = 0%, 5 µM ipriflavone = 100% | hit rate 66% among 1,900;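 active = mean activation above the mean of solvent-only control wells plus 3 SD, cut at about 22% in these data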;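 note: counterscreen of GAA850 promoter hits where activity marks nonselective or luminescence artifacts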
FXN GAA850 conf = confirmation of GAA850 frataxin (FXN) promoter activators. AID 588351. hit rate 86% among 1,900. shares compounds with FXN GAA850 act. HEK293 lucGAA850 FXN promoter luciferase reporter, 24 h; 100% = activation by SAHA. activation, % at 6 µM;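 active = mean activation above a set limit taken from the primary screen, cut at about 8% in these data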;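 note: 0% = DMSO wells and 100% = 10 µM SAHA wells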
Active calls of the source: *; . = no result given. Only some compounds are listed: those with a hit (about 3.4% of all), similar ones and a draw of the others.

SMILES | AI-2 QS modul | HSP90 refold inh | SMARCA2 act | PG9 binder | HSF1 inh | FXN GAA850 act | GAA30 FXN cntr | FXN GAA850 conf
COC(=O)[C@]12C[C@H](CC(=O)NCc3cccs3)C(=O)N(CCC3=CCCCC3)C1=C[C@H](C1CCCC1)O[C@@H]2C | . | . | -1 | . | . | . | . | .
Cc1cc(Cl)c2oc(C(=O)N3CCN(C(=O)c4ccco4)CC3)c(C)c2c1 | . | -1 | 4 | -1 | 12 | 9.8* | 114* | 40*
COc1ccc(NC(=O)CSCC(=O)Nc2cc(Cl)ccc2N2CCCC2)cc1 | -26 | 1 | 1 | 0 | -1 | 8.5* | 9 | 6
CC(C)[C@H](NC(=O)C1CC1)C(=O)N1CCC[C@H]1C(=O)NCc1ccccc1 | . | . | -2 | -1 | . | . | . | .
COC(=O)[C@]12C[C@H](CC(=O)NCCCCc3ccccc3)C(=O)N(CCC3=CCCCC3)C1=C[C@H](C1CCCC1)O[C@@H]2C | . | . | -4 | . | . | . | . | .
CCc1nc2ccc(C(=O)N(C)CCCN(C)C)cn2c1N(C)C(=O)C1CCCCC1 | . | . | 1 | 0 | . | 1 | . | .
CC1(Cc2ccc(C(F)(F)F)o2)C(=O)Nc2cc(-c3ccc(F)cc3F)ccc21 (stereo not drawn) | . | . | -8 | -2 | . | 9.2* | 20 | 13*
CCn1c2ccccc2c2cc(NC(=O)CSc3nnc(-c4ccccc4OC)n3N)ccc21 | 6 | 0 | -2 | 2 | 1 | 8.4* | 19 | 7
[C-]#[N+][C@]12C(=O)[C@H](C=C(Cl)[C@@]1(C)C=C)C(C)(C)[C@H]1C(=O)N(C)c3cccc2c31 | . | . | -6 | . | . | . | . | .
CN1CCN(C(=O)c2cc3cc(F)ccc3[nH]2)CC1 | 27 | -1 | -1 | -1 | 1 | 0 | . | .
CC=CCn1c(SCc2ccccc2)nc2c1c(=O)[nH]c(=O)n2C | . | . | 1 | -1 | . | 2 | . | .
CN(C)C(=S)N=c1ssc(=S)n1Cc1cccnc1 | . | . | 6 | 0 | . | 12* | 1 | 12*
C[C@H](CO)N1C[C@H](C)[C@H](CN(C)S(=O)(=O)c2cccs2)Oc2ncc(Br)cc2C1=O | . | . | 3 | 0 | . | . | . | .
Cc1[nH]c2ccccc2c1C(=O)/C=C/c1ccccc1Cl | -2 | -9 | -1 | -2 | 84 | 7.7* | 117* | 44*
O=C(c1ccc(COc2ccccc2Cl)o1)N1CCN(Cc2ccc3c(c2)OCO3)CC1 | 9 | 2 | 1 | 0 | 4 | 1 | . | .
CC(NC(=O)c1c(N)[nH]c(C(=O)c2ccc(Cl)cc2)c1-c1ccc(Br)cc1)c1cccc2ccccc12 (stereo not drawn) | . | . | -2 | 0 | . | . | . | .
Cc1ccc(CNc2ccc3c(c2)ncn3C(C)(C)C)cc1 | -48 | -1 | 2 | -1 | 13 | 10.0* | 107* | 37*
COc1cc(OC)c(OC)cc1CCC(C)NCCC(c1ccccc1)c1ccccc1 (stereo not drawn) | 8 | 1 | -2 | 1 | 3 | 13* | -20 | 9.4*
Cn1c(O)c(N=NC(=O)c2ccco2)c2ccccc21 | 28 | 7 | 5 | -5 | 32 | 8.4* | 144* | 38*
CCc1ccc2nc3c(c(C(=O)O)c2c1)CCC3 | 17 | -2 | -2 | 0 | -7 | -3 | . | .
C/C=C/Cn1c(SCc2ccc(C)cc2)nc2c1c(=O)[nH]c(=O)n2C | 16 | 2 | 1 | 0 | 3 | 8.7* | 23* | 21*
Cn1c(=O)c2c(nc(SCCN3CCOCC3)n2Cc2ccc(F)cc2)n(C)c1=O | 5 | -1 | 6 | 1 | 16 | 9.0* | 99* | 36*
Cc1cccc2nc(CSc3nc4ccc([N+](=O)[O-])cc4[nH]3)c(Br)n12 | -56 | -1 | 2 | -2 | -1 | 14* | 37* | 17*
Nc1cccc(C#Cc2ccc3c(=O)c4ccccc4oc3c2)c1 | . | . | 5 | -1 | . | 4 | . | .
O=C(NC1CCCC1)C(c1ccsc1)N(Cc1ccccc1)C(=O)Cc1cccs1 (stereo not drawn) | 4 | 3 | -2 | -2 | 5 | 14* | 14 | 19*
SMILES | AI-2 QS modul | HSP90 refold inh | SMARCA2 act | PG9 binder | HSF1 inh | FXN GAA850 act | GAA30 FXN cntr | FXN GAA850 conf
COc1ccc(C2C(C(=O)N3CCN(c4ccccn4)CC3)CCC(=O)N2c2ccc(OC)cc2)cc1 (stereo not drawn) | 11 | -2 | -1 | 2 | 1 | -2 | . | .
Cc1nn2cc(-c3ccc(Cl)cc3)cnc2c1Cl | 4 | -4 | -1 | 0 | 24 | 7.7* | 119* | 37*
COC(=O)CCC[C@H](C)[C@@H](NS(=O)(=O)c1ccc(C)cc1)C(C)(C)C | . | . | -4 | 1 | . | . | . | .
C=C[C@@]1(C)CC(=O)[C@]2(O)[C@@]3(C)[C@@H](O)CCC(C)(C)[C@@H]3[C@H](OC(C)=O)[C@H](O)[C@@]2(C)O1 | -9 | . | 6 | -3 | 0 | 12* | 7 | 14*
COC(=O)c1cc2c(c3c4cc(F)ccc4n(S(=O)(=O)c4cccc(C)c4)c13)C(=O)N(c1ccc(OC)cc1)C2 | . | . | -5 | 0 | . | . | . | .
CCn1c2ccccc2c2cc(NC(=O)CSc3nnc(-c4ccc(OC)c(OC)c4)n3N)ccc21 | 12 | -2 | -1 | 0 | -2 | 2 | . | .
COC(=O)c1ccc2nc(-c3cccc(Cl)c3)c(Cc3ccccc3C(F)(F)F)n2c1 | . | . | 1 | -1 | . | . | . | .
CCn1c2ccccc2c2cc(NC(=O)CSc3nnc(-c4cccc(OC)c4)n3N)ccc21 | 11 | 0 | -4 | 3 | 20 | 8.4* | 19 | 9.0*
O=C(CCS(=O)(=O)c1ccccc1)Nc1nc(-c2cccs2)cs1 | 27 | 6 | -4 | 2 | 12 | 8.8* | -9 | 9.8*
N#C/C(=C\c1ccc(N2CCOCC2)o1)c1nc2ccccc2[nH]1 | 17 | 3 | 7 | -26 | 32 | 1 | . | .
O=C1NC2c3ccccc3CC2O1 (stereo not drawn) | 11 | 0 | 1 | -1 | -3 | 0 | . | .
COc1cccc2sc3cc(C#Cc4ccccn4)ccc3c(=O)c12 | . | . | 4 | -1 | . | 6 | . | .
N#C/C(=C/c1ccc(N2CCOCC2)o1)c1ccc(Cl)cc1 | 12 | 3 | 6 | -2 | 43 | 20* | 119* | 47*
CC(C)Cc1nnc(NC(=O)c2cc3c(s2)CCC3)s1 | 2 | -1 | 3 | 1 | 8 | 8.2* | 95* | 29*
NC1(C(=O)O)CSSC1 | . | . | 1 | 0 | . | 9.8* | -20 | 25*
O=C(NC1CCCC1)C(c1ccc(Cl)cc1)N1CCOCC1 (stereo not drawn) | 14 | -2 | 1 | 2 | 2 | 0 | . | .
S=c1[nH]nc(-c2cc(-c3ccccc3)n[nH]2)n1/N=C/c1ccccc1 | 31 | -1 | 4 | 1 | 1 | 2 | . | .
Cc1ccc(NC(=O)C(=O)NCc2ccccn2)cc1 | 4 | -7 | 3 | 0 | 13 | 8.3* | 90* | 38*

Assay outcomes: PubChem, several laboratories
